The list is not random: actives were taken first. Their share in the collection is about 3.4%.
ADAM17 inh: inhibits human ADAM17; AID 720648; P78536; inhibition, % at 6.95 µM; actives 0.83% (n = 370,000); recombinant ADAM17, EDANS/DABCYL FRET peptide cleavage;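 active = inhibition above the mean of compounds lying between control limits plus 3 SD, set per campaign, cut at about 8.5% in these data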
proKLK7 act: activates the human kallikrein-7 zymogen. AID 652039. P49862. activation, % at 7 µM. purified proKLK7, EDANS-DABCYL substrate fluorescence; 100% is mature enzyme control, 0% vehicle. actives 0.9% (n = 370,000);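 active = activation above the mean of all tested compounds plus 3 SD, computed per campaign excluding outliers beyond control limits, cut at about 13% in these data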
PLC-beta3 inh: inhibitors of human phospholipase C beta3; actives 0.18% (n = 370,000); Purified PLC-beta3, fluorogenic substrate, fluorescence; inhibition, % at 12.2 µM; Q01970; AID 720704
sPLA2-III inh: Blocks human group III sPLA2 activity | Q9NZ20 | QFRET BODIPY PC-A2 liposome hydrolysis, fluorescence | inhibition, % at 12.2 µM | actives 0.56% (n = 370,000);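 active = inhibition above mean plus 3 SD of compounds lying within the high and low control bounds, cut at about 19% in these data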
PLC-gamma1 inh: blocks human PLC-gamma1 enzyme activity. actives 0.84% (n = 370,000). AID 720700. inhibition, % at 12.2 µM. purified PLC-gamma1, fluorogenic substrate, fluorescence; in the data active = inhibition above about 9.5%
Target sequence (P19174 whole entry, looked up): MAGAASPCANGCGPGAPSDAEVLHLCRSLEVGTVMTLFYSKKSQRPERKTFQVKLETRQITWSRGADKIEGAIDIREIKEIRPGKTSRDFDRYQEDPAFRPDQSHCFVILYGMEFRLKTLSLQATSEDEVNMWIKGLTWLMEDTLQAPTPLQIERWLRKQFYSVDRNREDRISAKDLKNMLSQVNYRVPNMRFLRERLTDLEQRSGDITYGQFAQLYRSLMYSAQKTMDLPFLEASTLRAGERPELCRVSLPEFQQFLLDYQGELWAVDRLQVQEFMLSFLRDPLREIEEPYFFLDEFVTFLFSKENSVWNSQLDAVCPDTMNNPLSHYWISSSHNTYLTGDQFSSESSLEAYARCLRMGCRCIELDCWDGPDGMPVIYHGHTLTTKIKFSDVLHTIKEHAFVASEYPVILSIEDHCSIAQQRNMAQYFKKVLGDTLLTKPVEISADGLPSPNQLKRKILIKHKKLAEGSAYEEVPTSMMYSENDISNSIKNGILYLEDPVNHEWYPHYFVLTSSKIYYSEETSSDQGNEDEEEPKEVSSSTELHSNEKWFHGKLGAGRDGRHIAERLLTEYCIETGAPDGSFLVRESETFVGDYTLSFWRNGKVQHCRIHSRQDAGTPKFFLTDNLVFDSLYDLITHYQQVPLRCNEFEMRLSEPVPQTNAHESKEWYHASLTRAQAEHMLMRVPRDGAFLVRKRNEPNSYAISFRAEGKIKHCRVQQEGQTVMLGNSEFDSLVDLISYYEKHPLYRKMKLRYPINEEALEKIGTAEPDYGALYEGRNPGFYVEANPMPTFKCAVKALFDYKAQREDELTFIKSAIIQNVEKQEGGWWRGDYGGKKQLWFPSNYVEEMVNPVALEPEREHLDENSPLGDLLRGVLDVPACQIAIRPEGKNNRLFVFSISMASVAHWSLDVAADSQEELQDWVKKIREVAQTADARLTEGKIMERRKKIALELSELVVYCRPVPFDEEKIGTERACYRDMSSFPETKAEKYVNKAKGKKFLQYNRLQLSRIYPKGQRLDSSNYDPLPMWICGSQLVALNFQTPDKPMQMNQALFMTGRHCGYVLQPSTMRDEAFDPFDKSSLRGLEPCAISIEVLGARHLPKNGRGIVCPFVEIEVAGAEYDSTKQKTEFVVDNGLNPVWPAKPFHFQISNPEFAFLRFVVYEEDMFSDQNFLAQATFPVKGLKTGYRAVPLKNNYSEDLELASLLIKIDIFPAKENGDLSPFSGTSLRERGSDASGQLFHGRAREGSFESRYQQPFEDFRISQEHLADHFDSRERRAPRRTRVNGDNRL
ADAM10 inh: inhibits human ADAM10; recombinant ADAM10, EDANS/DABCYL FRET peptide cleavage, 3 h; inhibition, % at 7 µM; actives 0.62% (n = 370,000); AID 720582;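 active = inhibition above a per-campaign cutoff equal to the mean of compounds falling between control-based bounds plus 3 SD, cut at about 20% in these data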
PLCg1 ctr: PLC-gamma1 inhibition, counter-screen for PLC-beta3 hits. AID 743258. purified PLC-gamma1, fluorogenic substrate, fluorescence. actives 3.1% (n = 3,300). inhibition, % at 12.3 µM. shares compounds with PLC-gamma1 inh; in the data active = inhibition above about 9.5%
PLCbeta3 conf: human PLC-beta3 inhibition, confirmation; shares compounds with PLC-gamma1 inh; AID 743261; purified PLC-beta3, fluorogenic substrate fluorescence; inhibition, % at 12.3 µM; actives 1% (n = 3,300)
A number is an active result. Rule as the data show it, unless noted: active = inhibition above about 11%; inactive = the rest.

How did C/C(=N\OCc1nc2ccccc2c(=O)n1/N=C/c1cc([N+](=O)[O-])ccc1O)c1ccccc1 do in these assays?
ADAM17 inh: inactive; proKLK7 act: inactive; PLC-beta3 inh: inactive; sPLA2-III inh: inactive; PLC-gamma1 inh: inactive; ADAM10 inh: inactive

What do the screens show for `CCOC(=O)[C@@]12CCC3=C1N(CCC3)C(=O)[C@H](CC(=O)NCc1ccccc1)C2`?
ADAM17 inh: inactive; proKLK7 act: inactive; PLC-beta3 inh: inactive; sPLA2-III inh: inactive; PLC-gamma1 inh: inactive; ADAM10 inh: inactive

How did CCc1cc2c(nc1CC)CCCN2S(=O)(=O)c1c(C)noc1C do in these assays?
ADAM17 inh: inactive; proKLK7 act: inactive; PLC-beta3 inh: inactive; sPLA2-III inh: inactive; PLC-gamma1 inh: inactive; ADAM10 inh: inactive

Results for CC12c3ccccc3C(c3ccccc31)C1C(=O)N(c3cccnc3)C(=O)C12 (centres undefined) ?
ADAM17 inh: inactive; proKLK7 act: inactive; PLC-beta3 inh: inactive; sPLA2-III inh: inactive; PLC-gamma1 inh: 12; ADAM10 inh: inactive; PLCg1 ctr: inactive; PLCbeta3 conf: inactive

How did COc1ccccc1-n1cnc(N)c1C(=O)c1ccccc1 do in these assays?
ADAM17 inh: inactive; proKLK7 act: inactive; PLC-beta3 inh: inactive; sPLA2-III inh: inactive; PLC-gamma1 inh: 12; ADAM10 inh: inactive; PLCg1 ctr: inactive; PLCbeta3 conf: inactive

How did Cc1cc(C)c(S(=O)(=O)N2CCCCC2)c(C)c1N(C)S(=O)(=O)c1ccccc1 do in these assays?
ADAM17 inh: inactive; proKLK7 act: inactive; PLC-beta3 inh: inactive; sPLA2-III inh: inactive; PLC-gamma1 inh: 11; ADAM10 inh: inactive; PLCg1 ctr: inactive; PLCbeta3 conf: inactive

How did CC(=O)c1c(C)nn(C(=O)N2CCOCC2)c1C do in these assays?
ADAM17 inh: inactive; proKLK7 act: inactive; PLC-beta3 inh: 15; sPLA2-III inh: inactive; PLC-gamma1 inh: inactive; ADAM10 inh: inactive; PLCg1 ctr: inactive; PLCbeta3 conf: inactive

Results for Cc1ccccc1NC(=S)N1CCC(C(=O)c2ccc(F)cc2)CC1 ?
ADAM17 inh: inactive; proKLK7 act: inactive; PLC-beta3 inh: inactive; sPLA2-III inh: inactive; PLC-gamma1 inh: 9.9; ADAM10 inh: inactive; PLCg1 ctr: inactive; PLCbeta3 conf: inactive

How did O=C(Nc1ncc2c(n1)CC(c1ccccc1)CC2=O)c1ccco1 (centres undefined) do in these assays?
ADAM17 inh: inactive; proKLK7 act: inactive; PLC-beta3 inh: inactive; sPLA2-III inh: inactive; PLC-gamma1 inh: inactive; ADAM10 inh: inactive

How did Oc1ccc(CCc2c(F)cccc2F)c2cccnc12 do in these assays?
ADAM17 inh: inactive; PLC-beta3 inh: inactive; sPLA2-III inh: inactive; PLC-gamma1 inh: inactive; ADAM10 inh: inactive

How did COc1ccc(S(=O)(=O)N2CCN(C(=O)C3CCCO3)CC2)cc1 (centres undefined) do in these assays?
ADAM17 inh: inactive; proKLK7 act: inactive; PLC-beta3 inh: inactive; sPLA2-III inh: inactive; PLC-gamma1 inh: inactive; ADAM10 inh: inactive

How did CCOc1ccc(NC2=C(Cl)C(=O)N(Cc3ccccc3)C2=O)cc1 do in these assays?
ADAM17 inh: inactive; proKLK7 act: inactive; PLC-beta3 inh: inactive; sPLA2-III inh: inactive; PLC-gamma1 inh: 11; ADAM10 inh: inactive; PLCg1 ctr: inactive; PLCbeta3 conf: inactive

What do the screens show for `COc1cc(C(=O)Nc2ccc3c(c2)C(=O)N(CCC(=O)O)C3=O)cc(OC)c1OC`?
ADAM17 inh: inactive; proKLK7 act: inactive; PLC-beta3 inh: inactive; sPLA2-III inh: inactive; PLC-gamma1 inh: 11; ADAM10 inh: inactive; PLCg1 ctr: 9.5; PLCbeta3 conf: inactive

How did Cc1c2ccccc2nc2c(F)c(NCCO)c(F)c(F)c12 do in these assays?
ADAM17 inh: inactive; proKLK7 act: inactive; PLC-beta3 inh: inactive; sPLA2-III inh: inactive; PLC-gamma1 inh: inactive; ADAM10 inh: inactive

What do the screens show for `Nc1cccc(C(=O)Nc2ccc3nc(-c4cccnc4)[nH]c3c2)c1`?
ADAM17 inh: inactive; proKLK7 act: inactive; PLC-beta3 inh: inactive; sPLA2-III inh: inactive; PLC-gamma1 inh: 11.6; ADAM10 inh: inactive; PLCg1 ctr: inactive; PLCbeta3 conf: inactive

What do the screens show for `CN1CCC(N[C@@H](Cc2ccccc2)C(=O)NCC(c2ccccc2)c2ccccc2)(C(=O)NC2CCCCC2)CC1`?
ADAM17 inh: inactive; PLC-beta3 inh: inactive; sPLA2-III inh: inactive; PLC-gamma1 inh: 12; ADAM10 inh: inactive; PLCg1 ctr: inactive; PLCbeta3 conf: inactive

How did Cc1ccc(-n2nnnc2SCC(=O)NCC2(N3CCOCC3)CCCCC2)cc1 do in these assays?
ADAM17 inh: inactive; proKLK7 act: inactive; PLC-beta3 inh: inactive; sPLA2-III inh: inactive; PLC-gamma1 inh: 9.7; ADAM10 inh: inactive; PLCg1 ctr: inactive; PLCbeta3 conf: inactive

Results for COc1ccccc1CC(NC(C)=O)C(=O)NC1CCN(C(=O)Nc2cccc(F)c2)CC1 (centres undefined) ?
ADAM17 inh: inactive; proKLK7 act: inactive; PLC-beta3 inh: inactive; sPLA2-III inh: inactive; PLC-gamma1 inh: inactive; ADAM10 inh: inactive

Results for COc1cc(/C=C2/C(=O)CNC2=O)ccc1O ?
ADAM17 inh: inactive; proKLK7 act: inactive; PLC-beta3 inh: inactive; sPLA2-III inh: inactive; PLC-gamma1 inh: inactive; ADAM10 inh: inactive

Results for Cc1ccc(CNS(=O)(=O)c2ccccc2[N+](=O)[O-])cc1 ?
ADAM17 inh: inactive; proKLK7 act: inactive; PLC-beta3 inh: inactive; sPLA2-III inh: inactive; PLC-gamma1 inh: inactive; ADAM10 inh: inactive

Results for CCC(=O)c1ccc(OCC(=O)NC2CCCC2)cc1 ?
ADAM17 inh: inactive; proKLK7 act: inactive; PLC-beta3 inh: inactive; sPLA2-III inh: inactive; PLC-gamma1 inh: inactive; ADAM10 inh: inactive

How did C[C@]1(O)CC(=O)C=C[C@H]1Nc1ccccc1 do in these assays?
ADAM17 inh: inactive; proKLK7 act: inactive; PLC-beta3 inh: inactive; sPLA2-III inh: inactive; PLC-gamma1 inh: 17; ADAM10 inh: inactive; PLCg1 ctr: inactive; PLCbeta3 conf: inactive

How did O=C(Cc1ccc(F)cc1)Nc1ccc(F)c([N+](=O)[O-])c1 do in these assays?
ADAM17 inh: inactive; proKLK7 act: inactive; PLC-beta3 inh: inactive; sPLA2-III inh: inactive; PLC-gamma1 inh: 9.8; ADAM10 inh: inactive; PLCg1 ctr: inactive; PLCbeta3 conf: inactive

How did CCCC(C)C(=O)Nc1cc([N+](=O)[O-])ccc1F (centres undefined) do in these assays?
ADAM17 inh: inactive; proKLK7 act: inactive; PLC-beta3 inh: inactive; sPLA2-III inh: inactive; PLC-gamma1 inh: 9.7; ADAM10 inh: inactive; PLCg1 ctr: inactive; PLCbeta3 conf: inactive

Results for CC(=O)C1=C(C)NC(=S)NC1c1ccc(F)cc1 (centres undefined) ?
ADAM17 inh: inactive; proKLK7 act: inactive; PLC-beta3 inh: inactive; sPLA2-III inh: inactive; PLC-gamma1 inh: inactive; ADAM10 inh: inactive

What do the screens show for `Cc1nn(CC(=O)NC(=O)NC2CCCCC2C)c(=O)c(C#N)c1C` (centres undefined)?
ADAM17 inh: inactive; proKLK7 act: inactive; PLC-beta3 inh: inactive; sPLA2-III inh: inactive; PLC-gamma1 inh: inactive; ADAM10 inh: inactive

High-throughput results (PubChem BioAssay)
